# Measured values: PubChem BioAssay (NCI)
# About 83,000 compounds went through this panel and 20% of them were active in at least one assay; those are over-represented in the sample as a whole.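 Interpretation: 100, growth as untreated; towards 0, rising growth inhibition; 0, no net growth; 0 to -100, cell death. Compounds scoring below 10 were considered active.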 A number with no mark means an inactive call. Activity calls are given as the source filed them.
# How the values were obtained:
# Experiment in all cases: NCI-60 one-dose screen, 48 h (100 = growth as untreated, 0 = no growth, -100 = all killed)
# Details in all cases: 10 µM unless noted
# [1] = tested on: NCI-H23 lung
# [2] = tested on: NCI-H226 lung
# [3] = tested on: NCI-H322M lung
# [4] = tested on: HOP-62 NSCLC
# [5] = tested on: NCI-H460 lung
# [6] = tested on: HOP-92 NSCLC
# [7] = tested on: NCI-H522 lung
# [8] = tested on: 786-0 renal
# [9] = tested on: COLO 205 colon
# [10] = tested on: DU-145 prostate
# [11] = tested on: K-562 leukemia
# [12] = tested on: MALME-3M melanoma
# [13] = tested on: MDA-MB-231 breast
# [14] = tested on: RXF 393 renal
# [15] = tested on: SF-268 CNS
# [16] = tested on: SF-295 CNS
# [17] = tested on: SF-539 CNS
# [18] = tested on: UACC-257 melanoma
# [19] = tested on: M14 melanoma
# [20] = tested on: A549/ATCC NSCLC
SMILES,growth [1],growth [2],growth [3] [%],growth [4],growth [5],growth [6],growth [7],growth [8],growth [9],growth [10],growth [11],growth [12],growth [13],growth [14],growth [15],growth [16],growth [17],growth [18],growth [19],growth [20]
CCS/C(Nc1ccccc1)=C(\C#N)C(=O)N/N=C/c1ccc(Cl)cc1Cl,41.3%,37.7%,70.9,36.7%,8.05% (active),29.2%,1.02% (active),31.8%,28.4%,20%,7.35% (active),38.1%,39%,2.63% (active),34%,17%,4.25% (active),51.9%,21%,–
N#CC1=C(N)Oc2c(sc3c(F)cccc23)C1c1ccc(F)cc1 (stereo unspecified),38.9%,36.5%,49.3,35.1%,11.6%,44.5%,-3.69% (active),19.8%,–,16.6%,11.1%,56.3%,39.6%,-16.5% (active),54.4%,14.6%,-14.3% (active),60.5%,0.877% (active),25.7%
N#Cc1cccc(-c2c(-c3ccc4ccccc4c3)oc3ccccc3c2=O)c1,60.7%,71.2%,64.6,41.5%,17.9%,51.8%,10.5%,35.5%,–,77.1%,11.5%,48.7%,55.7%,81.7%,65.8%,34.2%,43.4%,58.2%,6.18% (active),34.9%
O=C(Nc1nn(-c2ccc(Cl)cc2Cl)nc1-c1ccccc1)c1ccccc1,97.2%,98.6%,99.2,77.3%,107%,86.9%,87.2%,94.3%,99.3%,131%,91.9%,80.2%,98.3%,111%,107%,56.9%,121%,106%,–,–
O=C1c2c(c3c4ccccc4[nH]c3c3ccc4ccccc4c23)C(=O)N1CCN1CCCCC1,30.5%,67.5%,61.1,-11.9% (active),4.88% (active),53%,38%,26%,47%,26.2%,-7.75% (active),73.9%,75.7%,65.7%,39.6%,30.4%,46.3%,85.4%,30.2%,–
CC(C)c1ccc(COCc2cc(CN3CCCC3)c(O)c3ncccc23)cc1,8.78% (active),-6.04% (active),12.2,2.49% (active),-40.8% (active),-5.15% (active),-40.1% (active),-15.4% (active),–,18.6%,3.96% (active),8.44% (active),8.36% (active),3.03% (active),8.66% (active),4.84% (active),-22.1% (active),-12.8% (active),-6.21% (active),7.74% (active)
Cn1ccc2c3c(ccc21)CC3=O,97%,100%,116,111%,108%,114%,98.4%,107%,–,120%,111%,121%,103%,115%,110%,112%,126%,114%,107%,105%
Cc1ccc2c3c(c(=O)[nH]c2c1)C1(C(C#N)=C(N)O3)c2cc(Br)ccc2-c2ccc(Br)cc21,6.8% (active),-17% (active),16.5,-27.5% (active),-56.5% (active),-10.8% (active),-8.2% (active),-19.5% (active),-51.8% (active),-7.81% (active),18.8%,-47.9% (active),-33.9% (active),-63.6% (active),-26.9% (active),-68.7% (active),-51% (active),71.2%,50.6%,–
